The inhibition is the change of the read-out against control, counted positive when it falls.

Among the data in PubChem BioAssay AID588689 (Southern Research Specialized Biocontainment Screening …, 2011) are inhibition values, retold here.

In this assay the target is Genome polyprotein (Dengue virus type 2 (strain 16681-PDK53)) (UniProt P29991). The assay can be described thus: Dengue-2 NS5 methyltransferase inhibitors, primary screen, biochemical, confirmation dose response (AID 588689). To be noted: Dengue-2 NS5 methyltransferase capping enzyme assay, at 25 µM, stronger effect = higher value.

About 1,000 (0.29%) of roughly 340,000 compounds were called active. Rule as the data show it: inconclusive = inhibition above about 29% without an active follow-up result; inactive = below that. The list is a sample of the results. Potency and affinity values are given separately.

Sequence of Genome polyprotein (Dengue virus type 2 (strain 16681-PDK53)) (P29991 whole entry, looked up): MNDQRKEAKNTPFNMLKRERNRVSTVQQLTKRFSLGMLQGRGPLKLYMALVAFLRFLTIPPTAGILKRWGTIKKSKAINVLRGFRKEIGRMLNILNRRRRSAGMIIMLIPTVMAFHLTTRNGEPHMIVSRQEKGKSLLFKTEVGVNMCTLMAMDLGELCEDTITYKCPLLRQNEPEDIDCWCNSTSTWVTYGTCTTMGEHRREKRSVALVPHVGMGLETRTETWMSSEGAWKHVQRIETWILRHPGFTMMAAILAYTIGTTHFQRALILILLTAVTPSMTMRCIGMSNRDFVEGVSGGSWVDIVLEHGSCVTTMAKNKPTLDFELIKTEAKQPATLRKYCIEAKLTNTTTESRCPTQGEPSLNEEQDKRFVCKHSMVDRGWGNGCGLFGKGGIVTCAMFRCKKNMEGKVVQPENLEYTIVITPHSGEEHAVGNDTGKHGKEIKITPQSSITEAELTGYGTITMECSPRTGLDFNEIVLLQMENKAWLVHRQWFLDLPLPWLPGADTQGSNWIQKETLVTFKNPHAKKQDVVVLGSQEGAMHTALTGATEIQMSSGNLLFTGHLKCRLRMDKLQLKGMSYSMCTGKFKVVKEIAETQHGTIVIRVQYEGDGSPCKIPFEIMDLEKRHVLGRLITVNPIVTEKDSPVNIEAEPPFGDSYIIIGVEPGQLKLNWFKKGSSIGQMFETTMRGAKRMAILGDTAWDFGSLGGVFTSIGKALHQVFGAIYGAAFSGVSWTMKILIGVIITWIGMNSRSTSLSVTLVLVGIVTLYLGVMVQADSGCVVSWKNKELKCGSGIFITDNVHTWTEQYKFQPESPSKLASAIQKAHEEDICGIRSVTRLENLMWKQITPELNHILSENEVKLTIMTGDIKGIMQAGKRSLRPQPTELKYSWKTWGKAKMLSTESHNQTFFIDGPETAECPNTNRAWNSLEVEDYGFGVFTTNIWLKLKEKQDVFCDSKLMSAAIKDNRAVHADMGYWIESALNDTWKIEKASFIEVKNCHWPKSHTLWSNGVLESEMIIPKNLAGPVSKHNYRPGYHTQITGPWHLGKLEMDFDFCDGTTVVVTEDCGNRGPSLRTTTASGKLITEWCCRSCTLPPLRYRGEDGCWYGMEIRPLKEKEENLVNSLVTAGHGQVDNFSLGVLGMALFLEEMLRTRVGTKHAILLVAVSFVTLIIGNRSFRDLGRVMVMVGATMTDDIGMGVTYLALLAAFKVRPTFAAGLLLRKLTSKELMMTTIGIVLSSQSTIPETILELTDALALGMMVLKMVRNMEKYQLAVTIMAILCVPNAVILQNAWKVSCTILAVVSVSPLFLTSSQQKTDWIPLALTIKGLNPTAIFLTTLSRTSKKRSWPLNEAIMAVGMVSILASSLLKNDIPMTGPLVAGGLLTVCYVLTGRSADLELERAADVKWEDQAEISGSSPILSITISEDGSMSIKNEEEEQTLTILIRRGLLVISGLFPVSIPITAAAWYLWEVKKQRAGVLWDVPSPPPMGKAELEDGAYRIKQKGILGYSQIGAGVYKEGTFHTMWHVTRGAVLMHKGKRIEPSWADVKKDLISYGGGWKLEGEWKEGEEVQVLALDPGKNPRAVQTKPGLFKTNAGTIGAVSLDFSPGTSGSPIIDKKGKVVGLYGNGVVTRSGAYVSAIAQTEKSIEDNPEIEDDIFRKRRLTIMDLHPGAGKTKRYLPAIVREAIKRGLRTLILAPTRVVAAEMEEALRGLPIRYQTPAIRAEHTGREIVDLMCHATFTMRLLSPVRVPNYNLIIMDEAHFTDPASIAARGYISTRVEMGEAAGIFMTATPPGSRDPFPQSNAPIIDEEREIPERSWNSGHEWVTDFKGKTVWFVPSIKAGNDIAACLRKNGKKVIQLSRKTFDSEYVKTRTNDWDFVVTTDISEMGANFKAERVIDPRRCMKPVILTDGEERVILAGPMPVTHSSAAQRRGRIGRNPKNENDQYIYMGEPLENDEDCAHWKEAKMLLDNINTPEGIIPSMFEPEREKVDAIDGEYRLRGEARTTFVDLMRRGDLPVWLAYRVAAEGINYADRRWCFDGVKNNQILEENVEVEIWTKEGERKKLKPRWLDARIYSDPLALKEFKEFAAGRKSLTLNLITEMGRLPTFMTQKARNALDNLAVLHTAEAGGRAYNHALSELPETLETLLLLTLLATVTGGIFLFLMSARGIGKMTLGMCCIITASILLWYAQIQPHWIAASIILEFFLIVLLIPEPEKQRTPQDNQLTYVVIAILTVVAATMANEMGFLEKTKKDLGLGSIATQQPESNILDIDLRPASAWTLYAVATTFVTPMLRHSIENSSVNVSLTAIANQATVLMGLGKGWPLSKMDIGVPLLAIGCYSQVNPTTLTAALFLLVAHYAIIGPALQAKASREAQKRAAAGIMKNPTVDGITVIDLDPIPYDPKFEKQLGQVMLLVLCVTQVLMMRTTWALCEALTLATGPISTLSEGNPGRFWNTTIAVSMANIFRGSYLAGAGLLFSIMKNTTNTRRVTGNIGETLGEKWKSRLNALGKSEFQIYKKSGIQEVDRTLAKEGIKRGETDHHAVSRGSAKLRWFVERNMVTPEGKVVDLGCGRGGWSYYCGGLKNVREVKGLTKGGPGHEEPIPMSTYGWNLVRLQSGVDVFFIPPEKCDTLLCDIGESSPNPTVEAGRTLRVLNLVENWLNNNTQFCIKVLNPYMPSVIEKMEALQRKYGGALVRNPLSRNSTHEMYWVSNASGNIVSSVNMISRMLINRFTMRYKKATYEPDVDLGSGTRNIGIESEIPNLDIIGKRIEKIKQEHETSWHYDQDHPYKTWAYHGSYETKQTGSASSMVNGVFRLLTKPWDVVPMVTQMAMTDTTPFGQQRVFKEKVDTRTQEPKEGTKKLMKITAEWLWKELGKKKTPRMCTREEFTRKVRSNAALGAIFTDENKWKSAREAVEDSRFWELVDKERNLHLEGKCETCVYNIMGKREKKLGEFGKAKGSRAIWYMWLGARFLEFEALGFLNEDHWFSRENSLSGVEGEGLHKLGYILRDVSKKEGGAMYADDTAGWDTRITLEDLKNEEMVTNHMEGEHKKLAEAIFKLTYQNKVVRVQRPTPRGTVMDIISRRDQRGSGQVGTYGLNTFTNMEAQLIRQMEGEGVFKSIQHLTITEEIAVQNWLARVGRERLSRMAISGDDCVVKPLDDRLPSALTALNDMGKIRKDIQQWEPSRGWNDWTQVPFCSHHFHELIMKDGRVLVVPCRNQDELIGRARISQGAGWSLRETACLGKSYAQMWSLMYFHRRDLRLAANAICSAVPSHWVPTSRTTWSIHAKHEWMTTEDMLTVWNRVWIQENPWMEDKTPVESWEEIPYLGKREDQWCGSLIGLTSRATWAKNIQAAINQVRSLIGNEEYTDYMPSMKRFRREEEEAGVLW

On to `COc1ccc(NS(=O)(=O)c2cc(NC(=O)C3CC3)ccc2N2CCOCC2)cc1`, for which the inhibition is 0% (inactive).
Same read-out and setting: to `Cn1cnc([N+](=O)[O-])c1SCC(=O)NN` belongs 1.55% (inactive).
Still for that read-out and setting: the value for `COc1ccc([N+](=O)[O-])cc1N(CC(=O)NC1CCCCC1)S(C)(=O)=O` was 1.47% (inactive).
Still for that read-out and setting: the value for `COc1cccc(CN2CC(C(=O)NCCOc3ccccc3F)CCC2=O)c1` (stereo not given) was -4.36% (inactive); that for `O=C1Cc2cc(S(=O)(=O)N3CCNCC3)ccc2N1` was 0.77% (inactive); that for `O=C(c1cccc(S(=O)(=O)N2CCN(c3ccc(F)cc3)CC2)c1)N1CCCC1` was -6.98% (inactive).
With `CCc1nc2sc(C)c(C)c2c(=O)n1CCO`, the inhibition is -0.54% (inactive).
Still for that read-out and setting: the value for `N/C(=N\S(=O)(=O)c1ccccc1)c1ccc([N+](=O)[O-])cc1` was -9.13% (inactive); that for `O=C(Oc1ccc(NC2=C(Cl)C(=O)c3ccccc3C2=O)cc1)c1ccc([N+](=O)[O-])cc1` was 11.5% (inactive); that for `CC(=O)c1cc2c(cc1F)C(C)(C)CCC2(C)C` was 5.57% (inactive).
Same read-out and setting: to `COc1c2occc2c(OC)c2c(=O)cc(C)oc12` belongs -2.99% (inactive); to `COc1c2ccoc2cc2oc(C)cc(=O)c12`, -4.89% (inactive).
Still for that read-out and setting: the value for `Cc1ccc(CC2SC(N)=NC2=O)cc1` (stereo not given) was 0% (inactive); that for `CC(C)(C)NC(=O)NC(=O)CN1CCN(c2ccc(O)cc2)CC1` was 1.52% (inactive).
Take `Cc1cc(N)n(-c2ccc(Cl)cc2)n1`: the inhibition was -6.66% (inactive).
Same read-out and setting: the value for `Cn1c2nc(=O)[nH]c(=O)c-2cc2ccccc21` was -2.42% (inactive).
Same read-out and setting: the value for `Cc1ccc(-n2cc3ccc([N+](=O)[O-])cc3n2)cc1` was -5.66% (inactive); that for `Cc1ccc(-n2c3nc(=O)[nH]c(=O)c-3cc3c(C)nn(-c4ccccc4)c32)c(C)c1` was 4.54% (inactive).
Regarding `Cc1cccc(-n2cc(-c3ccc([N+](=O)[O-])cc3)[nH]c2=S)c1`, the inhibition is -5.13% (inactive).
Still for that read-out and setting: the value for `Cc1cccc(-n2cnc3cc([N+](=O)[O-])ccc32)c1` was 0% (inactive); that for `Cc1ccc(C)c(-n2c3nc(=O)n(C)c(=O)c-3cc3ccccc32)c1` was 0% (inactive); that for `Cc1ccc(-n2c(C)nn(Cc3ccc([N+](=O)[O-])cc3)c2=O)cc1` was -7.53% (inactive).
On to `Cc1ccc(S(=O)(=O)n2cnc3cc([N+](=O)[O-])ccc32)cc1C`, for which the inhibition is 0.8% (inactive).
On the same count and under the same terms, to `O=S(=O)(c1ccc(Cl)cc1)N1CCN(CCc2ccncc2)CC1` belongs -1.66% (inactive); to `Cc1cccc(C(C)C)c1NC(=O)COC(=O)CNS(=O)(=O)c1ccccc1`, 0% (inactive); to `O=C1NC2=C(C(=O)CCC2)C(c2ccc3ncccc3c2)N1` (stereo not given), 0% (inactive).
Same read-out and setting: the value for `C[C@H](CO)N1C[C@H](C)[C@@H](CN(C)C(=O)Nc2cc(F)ccc2F)Oc2ncc(-c3cccc(F)c3)cc2C1=O` was 0.58% (inactive).
The same measure, in the same setting: the value for `O=C1C=C(c2ccc(C(=O)O)cc2)C[C@@H](c2ccc3c(c2)OCO3)C1` was 0.83% (inactive); that for `O=C(Cn1c(C(F)(F)F)nc2ccccc21)Nc1ccccc1N1CCOCC1` was 0.69% (inactive); that for `Cc1cc(-c2ccco2)n(CC(=O)NCCCc2ccccc2)n1` was -4.87% (inactive).
`COC(=O)c1cccc(CSc2nc(-c3ccccc3)c(C#N)c(=O)[nH]2)c1`: the inhibition was 11.1% (inactive).
As for `N#Cc1c(-c2ccccc2)nc(SCc2cccc(Cl)c2)[nH]c1=O`, the inhibition was 19.5% (inactive).
On the same count and under the same terms, to `O=C(CCC(=O)N1CCCC(Nc2ccccc2)C1)c1ccc(F)cc1` (stereo not given) belongs 2.72% (inactive); to `COCCOC(=O)c1sc2nc[nH]c(=O)c2c1C`, -12.3% (inactive); to `Cc1ccc(S(=O)(=O)N2CCN(Cc3cccnc3)CC2)cc1`, 2.57% (inactive).
For the molecule `CC(=O)Nc1ccc(S(=O)(=O)N(C)CC(=O)OC(C)C(=O)NC2CCCCC2)cc1` (stereo not given), the inhibition was -5.07% (inactive).
On the same count and under the same terms, to `Cc1[nH][nH]c(=O)c1[C@@H](c1ccccc1[N+](=O)[O-])C(C#N)C#N` belongs 14.4% (inactive); to `COc1cccc(C(C[N+](=O)[O-])c2c(C)[nH]n(-c3ccccc3)c2=O)c1` (stereo not given), 8.91% (inactive); to `Cc1[nH][nH]c(=O)c1C(c1ccccc1[N+](=O)[O-])C(C#N)C#N` (stereo not given), -2.95% (inactive).
Regarding `Cc1[nH]n(-c2ccccc2)c(=O)c1C(C[N+](=O)[O-])c1ccccc1Cl` (stereo not given), the inhibition is -8.87% (inactive).
Turning to `COc1ccccc1N=Nc1c(C)[nH]n(-c2ccccc2)c1=O`, the inhibition is 1.98% (inactive). For the same molecule, the inhibition (measured here: pilot screen replicate inhibition) is -4.55%.
In the case of `Cc1c(C(c2cccc([N+](=O)[O-])c2O)c2c(C)n(C)n(-c3ccccc3)c2=O)c(=O)n(-c2ccccc2)n1C`, the inhibition is -5.62% (inactive).
For `S=C(Nc1ccccc1Cl)NC1CCCCCC1`, the inhibition was -2.33% (inactive).
On the same count and under the same terms, to `Cc1nnc(SCC(=O)Nc2nsc(-c3ccc(Cl)cc3)n2)s1` belongs 2.61% (inactive); to `CCOc1ccc(S(=O)(=O)N2CCN(S(=O)(=O)c3ccc(C(C)=O)cc3)CC2)cc1`, -2.49% (inactive); to `CC1CN(CCc2ccccc2)C(C)C/C1=N/O` (stereo not given), -3.09% (inactive).
The same measure, in the same setting: to `Cc1c(Cl)cccc1NC(=S)N(Cc1cccnc1)Cc1ccccc1Cl` belongs -4.52% (inactive); to `O=C(NCCS(=O)(=O)NCc1cccs1)c1ccccc1`, 0% (inactive); to `COc1ccc(C(=O)c2ccccc2C(=O)c2ccccc2)cc1`, -0.81% (inactive).
With `COC(=O)C1=C(C)NC(=O)/C1=C\c1cc(C)n(-c2ccccc2F)c1C`, the inhibition is 5.5% (inactive).
With `Cc1cc(/C=C2/C(=O)NN(c3ccccc3)C2=O)c(C)n1-c1ccc(O)cc1`, the inhibition is 5.82% (inactive).
Still for that read-out and setting: to `COC(=O)C1=C(C)NC(=O)/C1=C\c1cc(C)n(-c2ccccc2)c1C` belongs 5.15% (inactive); to `Cc1cc(/C=C2/C(=O)NN(c3ccccc3)C2=O)c(C)n1-c1cccc(O)c1`, 6.37% (inactive).
The same measure, in the same setting: the value for `Cc1nc(SCC(=O)N2CC(=O)Nc3ccccc32)nc(C)c1C` was 2.34% (inactive); that for `Cc1ccc(CS(=O)Cc2ccc(C(=O)NCc3ccc4c(c3)OCO4)o2)cc1` (stereo not given) was -13.8% (inactive).
Same read-out and setting: the value for `CC1CC(C)CN(S(=O)(=O)c2cccc(C(=O)N3CCN(c4ccc(F)cc4)CC3)c2)C1` (stereo not given) was -0.73% (inactive).
As to `CC(C)NC(=O)C1CCN(C(=O)N(C)C)CC1`, the inhibition was 0.71% (inactive).
With `Cc1c(NC(=S)NC(=O)c2ccc(-c3ccc(Cl)cc3)o2)cccc1C(=O)O`, the inhibition was 8.19% (inactive).
Same read-out and setting: the value for `O=C(O)c1ccc(NC(=S)NC(=O)c2ccc(-c3ccc(Br)cc3)o2)cc1` was -8.03% (inactive).
